Laboratory results reported in PubChem BioAssay AID743446 (Broad Institute, 2014).
Potency and affinity values are given separately. Unmarked numbers belong to inactive results. How the calls were made is not given here.

assay: viability loss in HEK293 cells – cell-based, plate reader, cherry-picked samples, cytotoxicity control, dose response (AID 743446); settings: hits give low values; at 26 µM unless noted

| Structure (SMILES) | max activity |
| --- | --- |
| Cc1ccc(S(=O)(=O)N(C)C[C@H]2Oc3cc(Br)ccc3S(=O)(=O)N([C@H](C)CO)C[C@H]2C)cc1 | 10.1% [at 1.6 µM] |
| COc1ccc(S(=O)(=O)N(C)C[C@@H]2OCc3cnnn3CCCC(=O)N([C@@H](C)CO)C[C@H]2C)cc1 | 0% [setting not given] |
| C[C@H](CO)N1C[C@H](C)[C@@H](CN(C)C(=O)Nc2ccc3c(c2)OCO3)Oc2c(cccc2N(C)C)C1=O | -7.24% [at 0.8 µM] |
| C[C@H](CO)N1C[C@H](C)[C@H](CN(C)C(=O)Nc2ccc(F)cc2)OCCCC[C@H](C)Oc2ccc(NC(=O)NC3CCCCC3)cc2C1=O | 38.8% [at 12 µM] |
| Cc1c(NC(=O)c2cccc(NC(=O)COc3ccccc3C#N)c2)c(=O)n(-c2ccccc2)n1C | -14.7% [at 3 µM] |
| COc1ccc(-c2cc(C(=O)N3CCCC3)no2)cc1 | 30.6% [at 0.195 µM] |
| COc1ccc(S(=O)(=O)N2CCCCN3[C@H](CO)[C@H](c4ccc(-c5cccnc5)cc4)[C@@H]3C2)cc1 | -10.9% [at 12 µM] |
| O=C(Nc1ccc(Cl)cc1)Nc1cccc(C(=O)O)c1 | -10.1% |
| c1ccc(-n2nnc3c(N4CCOCC4)ncnc32)cc1 | 32.3% [at 0.8 µM] |
| Fc1ccc(-n2nnc(-c3cnc4ccccc4c3)n2)cc1 | 26.8% [at 1.6 µM] |
| C[C@H](CO)N1C[C@H](C)[C@H](CN(C)C(=O)Nc2ccccc2)OCCCC[C@H](C)Oc2ccc(NC(=O)C3CCCCC3)cc2C1=O | 9.5% [at 3 µM] |
